Source: PubChem (National Center for Advancing Translational Sciences (NCATS))
The list is not random: actives were taken first. Their share in the collection is about 2.4%.
D2 ag-1: human D2 receptor agonism in beta-arrestin assay; P14416; DiscoveRx PathHunter D2 beta-arrestin, luminescence, 90 min; 100% = 57 uM dopamine signal; activation, % (test concentration not listed); 360,000 compounds, 0.084% hits; AID 624465; in the data active = activation above about 40%; inconclusive = between about 15% and that limit
Target sequence (P14416 whole entry, looked up): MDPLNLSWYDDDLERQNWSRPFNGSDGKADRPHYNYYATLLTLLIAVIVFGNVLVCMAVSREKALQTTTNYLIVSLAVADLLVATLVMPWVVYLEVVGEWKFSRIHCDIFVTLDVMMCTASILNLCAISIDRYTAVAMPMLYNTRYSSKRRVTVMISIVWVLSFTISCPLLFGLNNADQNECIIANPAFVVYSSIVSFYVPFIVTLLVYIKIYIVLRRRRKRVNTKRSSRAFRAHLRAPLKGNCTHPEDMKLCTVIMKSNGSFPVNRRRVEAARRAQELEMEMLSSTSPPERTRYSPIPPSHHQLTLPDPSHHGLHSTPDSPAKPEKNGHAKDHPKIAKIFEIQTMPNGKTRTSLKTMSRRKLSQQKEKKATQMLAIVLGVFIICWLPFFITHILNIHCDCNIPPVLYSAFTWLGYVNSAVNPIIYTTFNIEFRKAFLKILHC
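Agonist mode: compounds alone added to overnight-plated D2 PathHunter cells for 90 min at 37 C, with 57 uM final dopamine (EC100) defining full response. Beta-arrestin recruitment detected by chemiluminescent reagent, read after 1 h at ambient temperature.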
D2 PAM-1: positive allosteric modulators of human D2 dopamine receptor | P14416 | DiscoveRx D2 beta-arrestin cells, luminescence, 90 min; 100% = 57 uM dopamine signal | potentiation, % (concentration not given with the values) | 360,000 compounds, 0.23% hits | AID 624464; in the data active = potentiation above about 50%; inconclusive = mostly about 30% to 49%
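D2 cells co-treated with compound plus 50 nM dopamine (EC20) for 90 min at 37 deg C to detect potentiation. Beta-arrestin recruitment was read as enzyme-fragment luminescence after 1 h at ambient temperature. Full response was set by 57 uM dopamine.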
D2 antag: antagonizes the human D2 dopamine receptor | P14416 | HEK293 TREx D2 cells, calcium flux, dopamine EC80 | inhibition, % at 10 µM | 340,000 compounds, 2% hits | AID 485344; in the data active = inhibition above about 30%; inactive = below that, where a call was filed
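Overnight-induced (tetracycline, 30 C) HEK293 T-REx cells carrying force-coupled D2 receive a no-wash calcium dye, then compound, then EC80 dopamine at 180 s; signals are read kinetically throughout.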
D2 ag-2: activates the human D2 dopamine receptor | P14416 | HEK293 T-REx D2 cells, calcium flux agonist mode | activation, % at 2 µM | 340,000 compounds, 0.53% hits | AID 485358;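 active = activation over 3 SD above normal in the single-dose calcium agonist read, cut at about 30% in these data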
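Agonism is scored from calcium flux in a force-coupled, inducible HEK293 cell line expressing D2, read kinetically for 180 s after compound addition against dopamine controls.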
D2 PAM-2: D2 dopamine receptor (human) potentiation; HEK293 T-REx D2, calcium flux, EC20 dopamine potentiation; potentiation, % at 10 µM; 340,000 compounds, 0.34% hits; AID 485347;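 active = potentiation over 3 SD above the plate norm, cut at about 30% in these data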
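Calcium flux readout, no-wash dye, 1 read/s. Inducible HEK293 Trex D2 line, overnight 30 C. Compound alone 180 s (agonist flags), then EC20 dopamine, another 180 s to score potentiation.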
Large screens that a line does not name were inactive.

CC(Sc1nnc(-c2ccccc2F)n1C1CC1)C(=O)NC(N)=O (stereo unspecified)	D2 antag 45
Cc1ccc(Cn2c(CNS(=O)(=O)c3ccc(C(C)(C)C)cc3)nc3cccnc32)cc1	none (no result: D2 ag-1, D2 PAM-1, D2 antag)
COc1ccc(C(NC(=O)C2CCN(CCOc3ccc(F)cc3)CC2)c2cccs2)cc1 (stereo unspecified)	none (no result: D2 antag, D2 ag-2, D2 PAM-2)
Cc1cc(OCCN2CCN(S(=O)(=O)c3ccccc3F)CC2)ccc1C(C)C	D2 PAM-2 66
COc1ccccc1C(=O)NCCC(=O)N(C)CC(=O)Nc1c(Cl)cccc1Cl	none
CC1CCN(S(=O)(=O)c2ccc3c(c2)N(CC(=O)NCCc2ccc(Cl)cc2)C(=O)CO3)CC1	none (no result: D2 ag-1, D2 PAM-1, D2 antag, D2 ag-2)
CCC1COCCS(=O)(=O)N1Cc1cccc(Cl)c1 (stereo unspecified)	D2 antag 47
CC(C)Oc1cccc(C(=O)Nc2ccc3oc(-c4cccc(Cl)c4)nc3c2)c1	none (no result: D2 ag-1, D2 PAM-1, D2 antag)
CC(C)(C)C1CCC(C(=O)Nc2ccc(N3CCOCC3)cc2N2CCOCC2)CC1 (stereo unspecified)	D2 antag 31.4
CCN(CC)S(=O)(=O)c1cc(NC(=O)c2cc([N+](=O)[O-])ccc2N2CCOCC2)ccc1C	D2 antag 37.3
Cc1ccc(-c2nnc3c4ccccc4c(C)nn23)cc1NC(=O)c1ccccc1	none (no result: D2 ag-1, D2 PAM-1, D2 antag)
O=C(CSc1nnc(-c2ccccc2)n1CC1CCCO1)N1CCCC1 (stereo unspecified)	D2 PAM-2 32
Cc1cc2c(cc1C)NC(CC(=O)Nc1cccc(C)c1C)C(=O)N2 (stereo unspecified)	none (no result: D2 ag-1, D2 PAM-1, D2 antag)
Cc1nnc(SCC(=O)Nc2nccs2)s1	D2 antag 34
CC1CCCC(NC(=O)COC(=O)c2cccc(NS(=O)(=O)/C=C/c3ccccc3)c2)C1C (stereo unspecified)	D2 antag 50
O=C(COC(=O)c1cc([N+](=O)[O-])ccc1N1CCOCC1)Nc1ccc(Cl)cc1	D2 antag 41.8
NS(=O)(=O)c1ccc(NC(=O)CSc2nc3ccccc3n2-c2ccccc2)cc1	D2 antag 31.5
N#Cc1ccsc1NC(=O)CN1CCN(c2ccc(O)cc2)CC1	D2 PAM-1 inconclusive
C=CCN(C(=O)c1csnn1)C(C(=O)NCc1ccc(F)cc1)c1ccccc1 (stereo unspecified)	D2 antag 52
COc1ccc(/C=C/c2ccncc2)c2ccccc12	D2 antag 45
Cc1cccc(OCC(=O)Nc2ccccc2C(=O)OCc2cc(=O)n3nc(C4CC4)sc3n2)c1	none (no result: D2 ag-1, D2 PAM-1, D2 antag)
CN(C)S(=O)(=O)c1ccc(-c2csc(N/N=C/c3ccc(O)cc3)n2)cc1	D2 ag-1 inconclusive, D2 PAM-1 56.8
CCOC(=O)N/N=C/c1cc(OC)c(O)c(OC)c1	none
c1ccc(-c2ccccc2OCCCN2CCCC2)cc1	none
O=C(c1ccc2c(c1)N(Cc1ccccc1)C(=O)c1ccccc1S2(=O)=O)N1CCN(c2ccccn2)CC1	none (no result: D2 ag-1, D2 PAM-1, D2 antag)
Cc1c(Cl)cccc1NC(=O)CC1SCCNC1=O (stereo unspecified)	none
COc1cc(/C=N/NC(N)=O)ccc1OC(=O)c1cccs1	none
CCN(CC)S(=O)(=O)c1ccc(Cl)c(C(=O)Nc2ccc(Cl)cc2[N+](=O)[O-])c1	D2 PAM-1 63
O=C(c1ccccc1)N1CCC(CC2CC(c3cccc(Br)c3)=NO2)(C(=O)NCC2CCCCC2)CC1 (stereo unspecified)	D2 antag 31
CSc1nnc(CCNS(=O)(=O)c2ccccc2Br)n1C	D2 antag 33.6
O=C(CN1C(=O)C2CCCCN2c2ccc(C(=O)N3CCCC3)cc21)NCc1cccc(Cl)c1 (stereo unspecified)	none (no result: D2 ag-1, D2 PAM-1, D2 antag)
COc1cccc(CC(=O)OC(C)C(=O)NCc2ccc3c(c2)OCO3)c1 (stereo unspecified)	D2 antag 55
CN(CC(=O)NCCc1ccc(S(N)(=O)=O)cc1)CC(=O)Nc1ccc(Cl)c(C(F)(F)F)c1	none (no result: D2 antag, D2 ag-2, D2 PAM-2)
